In the library only some 3.5% were active in any assay of this set; here they are far more common.
MITF inh: human MITF inhibition, primary screen | AlphaScreen MITF homodimerization, bead proximity signal | inhibition, % at 2.6 µM | O75030 | 0.91% of 650,000 active; in the data active = inhibition above about 50%
TEAD-YAP block: TEAD-YAP interaction inhibition; HEK-TIYL cells, TEAD-Gal4/YAP UAS-luciferase luminescence; inhibition, % at 9.12 µM; 1.4% of 640,000 active; AID 1259422; in the data active = inhibition above about 32%
GPR151 activ: activates the human receptor GPR151. Q8TDV0. PathHunter beta-arrestin GPR151 cells, luminescence. activation, % at 11.2 µM. AID 1508602. 1% of 650,000 active; in the data active = activation above about 4.9%
Target sequence (Q8TDV0 whole entry, looked up): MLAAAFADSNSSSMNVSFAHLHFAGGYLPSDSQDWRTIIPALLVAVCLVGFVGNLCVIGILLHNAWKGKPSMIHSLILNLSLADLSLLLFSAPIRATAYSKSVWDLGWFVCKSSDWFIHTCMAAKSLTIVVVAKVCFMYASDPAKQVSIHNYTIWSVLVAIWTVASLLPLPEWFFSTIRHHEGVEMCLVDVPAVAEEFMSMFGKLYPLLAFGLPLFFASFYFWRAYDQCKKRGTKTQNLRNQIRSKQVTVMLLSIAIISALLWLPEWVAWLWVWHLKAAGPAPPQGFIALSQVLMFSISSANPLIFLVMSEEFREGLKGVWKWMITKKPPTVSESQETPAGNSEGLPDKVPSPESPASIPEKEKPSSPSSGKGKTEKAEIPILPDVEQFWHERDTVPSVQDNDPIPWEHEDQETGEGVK
FBW7 activator: activators of human E3 ligase FBW7 | Q969H0 | AlphaScreen FBW7–phospho-cyclin E peptide binding, activator screen | normalized activity (activation), % at 26.1 µM | 0.13% of 650,000 active | AID 1259310; in the data active = normalized activity above about 1.9%;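 also: purified mutant Fbw7 with reduced substrate affinity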
GPR151 confirm: human GPR151 activation, confirmation screen. shares compounds with GPR151 activ. GPR151 PathHunter beta-arrestin cells, luminescence, 90 min; % of EA-reagent control over plate median. activation, % at 11.2 µM. 6,700 tested, under 10 active;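 active = mean percent activation across replicates above the confirmation screen cutoff of 4.91%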
GPR119 ag: counter-screen for GPR151 activators: effect on human GPR119. AID 1508611. 0.3% of 6,700 active. shares compounds with GPR151 activ. GPR119 PathHunter beta-arrestin cells, luminescence, 90 min; 0 = compound-well median, 100 = enzyme-acceptor control. activation, % at 11.2 µM;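 active = mean percent activation in the counterscreen above 29.09%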;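 also: counterscreen on off-target GPR119 to flag nonselective hits from the GPR151 activator screen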
Each line names hits and unclear results; the compound was inactive in the other large screens (follow-up assays come after a bar, where shown); ! = a repeat was not active.

O=C(/C=C/N1C(=O)c2ccccc2C1=O)c1ccccc1	none
Cc1cc(NC(=O)Cn2cnc([N+](=O)[O-])n2)nn1CC(=O)NCc1ccco1	GPR151 activ 5.5 | GPR151 confirm inactive | GPR119 ag inactive
Cc1ccc(C(=O)Nn2c(-c3cccc([N+](=O)[O-])c3)nc3ccccc3c2=O)cc1	none
CCOC(=O)c1ccc(Nc2c([N+](=O)[O-])c(=O)oc3ccccc23)cc1	none
CCS(=O)(=O)n1nc(-c2ccccc2)nc1NCc1ccco1	GPR151 activ 12 | GPR151 confirm inactive | GPR119 ag inactive
COc1nc(N2CCOCC2)nc(N)c1[N+](=O)[O-]	none
CC1CCC(C(C)C)C(OC(=O)CN2C(=O)C3C4c5ccccc5C(c5ccccc54)C3C2=O)C1 (centres undefined)	none
COC(=O)c1nnn(-c2nonc2N)c1C(=O)OC	GPR151 activ 6.0 | GPR151 confirm inactive | GPR119 ag inactive
COC(=O)C1CCCCN1Cc1ccc2c(c1)CN(Cc1cnn(C)c1C)CCO2 (centres undefined)	GPR151 activ 5.9 | GPR151 confirm inactive | GPR119 ag inactive
COc1ccc(C2/C(=C(/O)c3ccc(C)cc3)C(=O)C(=O)N2CCCC(=O)O)c(OC)c1 (centres undefined)	GPR151 activ 7.8 | GPR151 confirm inactive | GPR119 ag inactive
O=C(COC(=O)c1cc(S(=O)(=O)N2CCOCC2)ccc1F)Nc1cccc(F)c1	GPR151 activ 6.5 | GPR151 confirm inactive | GPR119 ag inactive
Cn1c(=O)[nH]c(=O)c2c1nc(N1CCN(c3cccc(Cl)c3)CC1)n2Cc1ccccc1	GPR151 activ 5.3 | GPR151 confirm inactive | GPR119 ag inactive
O=C(c1ccsc1)N1CCc2ccc(NC(=O)C3(c4ccccc4)CC3)cc2C1	GPR151 activ 5.9 | GPR151 confirm inactive | GPR119 ag inactive
COCCNC(=O)c1cccc(OC2CCN(C(C)CSC)CC2)c1 (centres undefined)	GPR151 activ 7.0 | GPR151 confirm inactive | GPR119 ag inactive
O=C(CCCn1cnc(-c2ccccc2)cc1=O)NCCc1csc(-c2ccccc2)n1	GPR151 activ 9.2 | GPR151 confirm inactive | GPR119 ag inactive
CCN1C(=O)c2ccc(C(=O)Nc3cc(C(=O)O)cc(C(=O)O)c3)cc2C1=O	none
O=C(COC(=O)c1ccco1)Nc1ccc2c(c1)OCO2	GPR151 activ 5.5 | GPR151 confirm inactive | GPR119 ag inactive
CCCNc1cc(C)nc(Nc2ccccc2)n1	GPR151 activ 14 | GPR151 confirm inactive | GPR119 ag inactive
COc1cc(-c2ccc(SC)cc2)cc2c1OCCN(C(=O)c1cccnc1)C2	none
Cc1cccn2c(CN[C@@H]3CCCC[C@H]3c3ccccc3)c(C(=O)N3CCOCC3)nc12	GPR151 activ 5.0 | GPR151 confirm inactive | GPR119 ag inactive
Cc1cc(CSc2ccccc2)ccc1NS(C)(=O)=O	GPR151 activ 5.3 | GPR151 confirm inactive | GPR119 ag inactive
N#CC(C#N)=NNc1ccccc1C(=O)O	none
Cc1cccc(CN2CCN(Cc3nc(-c4ccc(F)cc4)cs3)CC2CCO)n1 (centres undefined)	GPR151 activ 10 | GPR151 confirm inactive | GPR119 ag inactive
COC(=O)c1cc(NC(=O)c2ccc(F)cc2)c(=O)n2c(=O)c3c(C)c(C)sc3[nH]c12	GPR151 activ 5.4 | GPR151 confirm inactive | GPR119 ag inactive
O=C(Cn1ccc(=NCc2ccccc2)cc1)c1ccc(Cl)cc1	none
O=C(c1ccccc1)N1CCN(C(=O)c2cccc(F)c2)CC1	none
O=C(N[C@H]1C[C@H]2C(=O)N[C@@H](CO)C(=O)N2C1)c1ccc2ccccc2c1	none
O=C(NCC1CCCN1S(=O)(=O)c1ccccc1)C(=O)NC1CCCCC1 (centres undefined)	GPR151 activ 21 | GPR151 confirm inactive | GPR119 ag inactive
COC(=O)c1ccccc1NC(=O)c1ccc(OC)c(Br)c1	none
c1ccc(-n2cnc3c(Nc4ccc(N5CCOCC5)cc4)nc(Nc4ncccn4)nc32)cc1	none
O=C(c1ccc(NS(=O)(=O)c2ccccc2)cc1)N1CCCC1	GPR151 activ 7.2 | GPR151 confirm inactive | GPR119 ag inactive
COc1cccc(-n2c(-c3ccc(F)cc3)n[nH]c2=S)c1	none
COc1ccc(OC)c(S(=O)(=O)NCc2cccs2)c1	none
O=C1CCCC2=C1C(c1ccccc1F)n1c(nc3ccccc31)N2 (centres undefined)	GPR151 activ 9.6 | GPR151 confirm inactive | GPR119 ag inactive
CSc1nc2ccccc2c(=O)n1CC1COc2ccccc2O1 (centres undefined)	none
CN(Cc1ccccc1)C(=O)CCC1CCN(C(=O)c2cc[n+]([O-])cc2)CC1	GPR151 activ 5.6 | GPR151 confirm inactive | GPR119 ag inactive
NC(=O)c1c(NC(=O)/C=C/c2ccccc2)sc2c1CCC2	none
S=C(NCC1CCCO1)Nc1ccc(I)cc1 (centres undefined)	none
COCCN1CC(CNC(=O)c2cc(COc3ccc(F)cc3Cl)on2)CC1=O (centres undefined)	GPR151 activ 9.8 | GPR151 confirm inactive | GPR119 ag inactive
CCCCCC(=O)N1c2ccccc2NC2=C(C(=O)CC(C)(C)C2)C1c1cc(OC)ccc1OC (centres undefined)	none
CC(C)(C)c1nnc(NC(=O)c2ccc(Cl)nc2Cl)s1	GPR151 activ 8.1 | GPR151 confirm inactive | GPR119 ag inactive
O=C(c1cccs1)N1CCN(c2nc3nonc3nc2NCc2cccs2)CC1	none
Cc1ccc(N(CC(=O)NCCC(C)C)C(=O)CCC(=O)Nc2ccccn2)cc1	GPR151 activ 6.3 | GPR151 confirm inactive | GPR119 ag inactive
CC1=C(CCN2CCc3nnc(C(C)NC(=O)C4CCOCC4)n3CC2)C(C)(C)CCC1 (centres undefined)	none
COc1ccc(NC(=O)c2cc(C)nc3ccccc23)cc1S(=O)(=O)N1CCCCC1	GPR151 activ 8.4 | GPR151 confirm inactive | GPR119 ag inactive
COc1ccc2c(c1)-c1c(ssc1=S)C(C)(C)N2C(=O)Cc1ccccc1	GPR151 activ 6.3 | GPR151 confirm inactive | GPR119 ag inactive
COc1ccc(OC)c(-n2c(CN3CCC(C(N)=O)CC3)nc3ccccc3c2=O)c1	GPR151 activ 5.6 | GPR151 confirm inactive | GPR119 ag inactive
N#Cc1ccc(COC(=O)CCC(=O)c2cccs2)cc1	none
O=S(=O)(CCOc1ccccc1)N1CCN(c2ncccn2)CC1	GPR151 activ 6.2 | GPR151 confirm inactive | GPR119 ag inactive
COc1cc(C)ccc1OCc1cc(C(=O)N2CCSCC2)no1	GPR151 activ 6.0 | GPR151 confirm inactive | GPR119 ag inactive
COc1ccc(C2=NN3C(C2)c2cc(Cl)ccc2OC3c2ccccc2Cl)cc1 (centres undefined)	none
OC(CN(C1CCCCC1)C1CCCCC1)Cn1c2ccc(Cl)cc2c2cc(Cl)ccc21 (centres undefined)	none
COc1ccc(C(=O)NNC(=O)CSc2nc3sc(C)c(C)c3c(=O)[nH]2)cc1	none
